Only some compounds are listed: those with a hit (about 19% of all), similar ones and a draw of the others.
HT1080NT lethal: kills 2HG-producing HT-1080-NT fibrosarcoma cells; HT-1080-NT fibrosarcoma viability, CellTiter-Glo ATP luminescence, 48 h; Potency, µM (titrated, usually from 46.1 µM), actives largely listed as cytotoxic; 1.6% of 360,000 active;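 further: NT is the 2HG producing partner of a matched IDH1 knockdown line; nearly all actives have a fitted effect of over 55% in size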
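Toxicity toward the 2HG-producing NT line was scored as %Activity, normalised to DMSO and no-cell wells, from CellTiter-Glo luminescence after 48 hours' treatment.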
HT1080 IDH1KD tx: HT-1080 IDH1 knockdown cell toxicity (counter line). Potency, µM (titrated, usually from 46.1 µM), most hits filed as cytotoxic. HT-1080 IDH1 knockdown viability, ATP luminescence, 48 h. 2% of 360,000 active
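Viability of IDH1-knockdown HT-1080 fibrosarcoma cells was assessed by CellTiter-Glo after 48 h at 37 °C with titrated compound; concentration-effect curves were classified by fit quality and response size.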
DT40 TDP1 no CPT: qHTS for Inhibitors of human tyrosyl-DNA phosphodiesterase 1 (TDP1): qHTS in cells in absence of CPT. DT40 Tdp1-/- hTDP1 cells, no CPT, ATP luminescence, 48 h. Potency, µM (top dose mostly 46.2 µM), usual class: inhibitors. 15% of 420,000 active. AID 686978, 2013; further: nearly all actives have a fitted effect of over 55% in size
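Camptothecin absent (DMSO only). Human TDP1-complemented DT40 knockout cells, 400 cells/well, 37 °C for minimum 48 hr; ATP measured via CellTiter-Glo, 30 min dark incubation, luminescence.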
IL1B secr inh: inhibitors of inflammasome signaling (IL-1 beta secretion); AID 743279; activity change, % at 57.5 µM; THP-1 LPS/ATP IL-1B secretion, AlphaLISA, 16 h; stronger effect = lower value; 4.7% of 360,000 active; in the data active means activity change below about -50%; inconclusive means mostly about -30% to -49%
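THP-1 cells pretreated 1 hr with compounds (up to 57.5 uM final), then stimulated with LPS (250 ng/mL final) plus ATP (1.25 mM final); secreted IL-1B measured by AlphaLISA after 16 hr, decreased signal indicating inhibition.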
DT40 TDP1 CPT: DT40-hTDP1 cell growth loss with CPT | chicken DT40 Tdp1-/-;hTDP1 cells + 20 nM CPT, ATP luminescence, 48 h | 12% of 420,000 active | AID 686979 | Potency, µM (doses to about 46.2 µM), most hits filed as inhibitors; further: nearly all actives have a fitted effect of over 55% in size
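Cell growth measured by CellTiter-Glo luminescence after a minimum 48 h, 37 C compound exposure with 20 nM CPT in Tdp1-knockout DT40 cells stably expressing hTDP1, seeded 400/well; qHTS titration format.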
Large screens that a line does not name were inactive. Unless noted, the call rests on the fitted dose curve; in most records, active means well fitted curve in the direction sought with a large enough effect; inconclusive means small, poorly fitted or top-dose-only effect, or another doubt; inactive means no such curve, though single readings can be large; an effect the other way counts as inactive or inconclusive.

Cc1onc(-c2ccccc2)c1C(=O)N1CCCC1	none
O=C(NCCc1c[nH]c2ccccc12)C(=O)NCC1OCCN1S(=O)(=O)c1ccc(Cl)cc1 (centres undefined)	DT40 TDP1 no CPT 20.6µM, DT40 TDP1 CPT inconclusive
COc1ccc(C(=O)N2CCN(c3ccc([N+](=O)[O-])c(NCCc4ccc(OC)c(OC)c4)c3)CC2)cc1	HT1080NT lethal 1.16µM, HT1080 IDH1KD tx inconclusive, DT40 TDP1 no CPT 2.59µM, IL1B secr inh inconclusive, DT40 TDP1 CPT 4.11µM
CCS(=O)(=O)Nc1cccc(-c2nc3cccnc3s2)c1C	DT40 TDP1 no CPT inconclusive
CN(C(=O)COC(=O)c1c[nH]c2ccccc12)c1ccccc1	none
COC(=O)C(C)n1cnc2c(nnn2-c2cccc(OC)c2)c1=O (centres undefined)	none
COc1ccc(/C=C(\C#N)c2nc(-c3cc4ccccc4oc3=O)cs2)cc1OC	none (no result: HT1080NT lethal, HT1080 IDH1KD tx, IL1B secr inh)
CC(Oc1ccc(F)cc1)C(=O)Nc1nc(-c2ccccn2)cs1 (centres undefined)	HT1080NT lethal inconclusive, HT1080 IDH1KD tx inconclusive, DT40 TDP1 no CPT 5.17µM, IL1B secr inh -102.2, DT40 TDP1 CPT 1.3µM
COCCNC(=S)N1CCC(C(=O)c2ccc(C)cc2)CC1	DT40 TDP1 no CPT inconclusive, DT40 TDP1 CPT inconclusive
Clc1ccc(OCCn2c(-c3ccco3)nc3ccccc32)cc1	DT40 TDP1 no CPT inconclusive, DT40 TDP1 CPT inconclusive
O=C(OCCO)c1c(C2=CCCCC2)oc2c1C(OCCO)CCC2 (centres undefined)	none
CCc1nc(SCC(N)=O)c2c(=O)n(C)c(=O)n(C)c2n1	none
COc1ccc(N2CCN(C(=O)COc3ccc(S(=O)(=O)N4CCOCC4)cc3C)CC2)cc1	DT40 TDP1 no CPT 23.1µM, DT40 TDP1 CPT inconclusive
COc1cc(O)ccc1-c1nc2ccc(Br)cn2c1Nc1ccccc1C	DT40 TDP1 no CPT 9.2µM, DT40 TDP1 CPT 20.6µM (no result: HT1080NT lethal, HT1080 IDH1KD tx, IL1B secr inh)
COc1cccc(CNS(=O)(=O)c2cnc(N)nc2)c1	none (no result: HT1080NT lethal, HT1080 IDH1KD tx, IL1B secr inh)
COc1ccccc1N1CCN(C(=O)CCS(=O)(=O)c2cc(Br)cc3c2N(C(=O)C2CC2)CC3)CC1	DT40 TDP1 no CPT inconclusive, DT40 TDP1 CPT 16µM (no result: HT1080NT lethal, HT1080 IDH1KD tx, IL1B secr inh)
CCc1nc(SCc2ccc(C(=O)OC)o2)c2c(=O)n(C)c(=O)n(C)c2n1	DT40 TDP1 no CPT 9.2µM, DT40 TDP1 CPT 15µM
Cc1nc2cc(-c3cccc(F)c3)nn2c(C)c1CCC(=O)N1CCN(c2ccccn2)CC1	none
CCOc1ccccc1/C=C/c1cc(C(=O)O)c2ccccc2n1	DT40 TDP1 no CPT inconclusive
CCc1nc(SCC(=O)N2CCc3cc(OC)c(OC)cc3C2)c(C#N)cc1C	DT40 TDP1 no CPT inconclusive, DT40 TDP1 CPT inconclusive
Nc1nc(-c2ccc3c(c2)CCCC3)c(CC(=O)O)s1	none
O=C(CCS(=O)(=O)c1ccc(Cl)cc1)OCC(=O)N1CCCCC1	none
CCNC(=O)C1(C)CCN(Cc2ccc(-c3ccccc3)cc2)C1 (centres undefined)	DT40 TDP1 no CPT 21µM, DT40 TDP1 CPT inconclusive
CC(C)c1ccc(NC(=O)C2CCCN(S(=O)(=O)c3cccc4cccnc34)C2)cc1 (centres undefined)	DT40 TDP1 no CPT 16.4µM, DT40 TDP1 CPT 16.4µM (no result: HT1080NT lethal, HT1080 IDH1KD tx, IL1B secr inh)
COC1=CC(=O)c2nc(Cl)ccc2C1=O	HT1080NT lethal 3.7µM, HT1080 IDH1KD tx 2.9µM, DT40 TDP1 no CPT 1µM, IL1B secr inh -111, DT40 TDP1 CPT 0.58µM
O=C(NCC1CCCO1)C(c1ccco1)N(Cc1ccc(F)cc1)C(=O)CN1C(=O)c2ccccc2S1(=O)=O (centres undefined)	none
O=C(O)Cc1cc(I)c(Oc2cc(I)c(O)c(I)c2)c(I)c1	none (no result: HT1080NT lethal, HT1080 IDH1KD tx, IL1B secr inh)
COc1ccc(-c2noc(CSc3nc4ccccc4[nH]3)n2)cc1OC	DT40 TDP1 no CPT 18.4µM, DT40 TDP1 CPT 23.1µM (no result: HT1080NT lethal, HT1080 IDH1KD tx, IL1B secr inh)
COc1ccc(-n2c(CNC(=O)c3c(-c4ccccc4)noc3C)nnc2SC)cc1	none (no result: HT1080NT lethal, HT1080 IDH1KD tx, IL1B secr inh)
COC(=O)c1ccc2c(=O)n(Cc3ccco3)c(SCC(=O)Nc3ccc(C)c(Cl)c3)nc2c1	DT40 TDP1 no CPT 21µM, DT40 TDP1 CPT 10µM
Cc1ccc(S(=O)(=O)N2CCCC(C(=O)N(Cc3cccs3)C3CC3)C2)cc1 (centres undefined)	DT40 TDP1 no CPT 13µM, DT40 TDP1 CPT 13µM
Cn1c(NCc2c[nH]c3ccccc23)nc2ccccc21	DT40 TDP1 no CPT inconclusive, IL1B secr inh -92, DT40 TDP1 CPT inconclusive
Cc1ccc(OCC(=O)N2CCCCC2C)c([N+](=O)[O-])n1 (centres undefined)	none
Nc1[nH]c(C(=O)c2ccc(Br)cc2)c(-c2ccc(Br)cc2)c1C(=O)NCCc1c[nH]c2ccccc12	HT1080NT lethal inconclusive, HT1080 IDH1KD tx inconclusive, DT40 TDP1 no CPT 18µM, DT40 TDP1 CPT inconclusive
Cn1c2c(c(=O)n1-c1ccccc1)CSCC2	none
CS(=O)(=O)c1ccc(C(=O)OCC(=O)N2CC(=O)Nc3ccccc32)cc1[N+](=O)[O-]	DT40 TDP1 no CPT 0.71µM, DT40 TDP1 CPT 1.1µM (no result: HT1080NT lethal, HT1080 IDH1KD tx, IL1B secr inh)
COc1ccccc1NC(=O)Nc1nc(CC(=O)Nc2cccc(F)c2)cs1	DT40 TDP1 no CPT inconclusive, DT40 TDP1 CPT inconclusive
Cc1ccc2c(c1)c(C)cc[n+]2Cc1ccccc1	HT1080 IDH1KD tx inconclusive, DT40 TDP1 no CPT 2.9µM, DT40 TDP1 CPT 2.6µM
CCOC(=O)Cn1nc(C)cc1NC(=O)c1cc(OC)c(OC)c(OC)c1	DT40 TDP1 no CPT inconclusive, IL1B secr inh -78.4, DT40 TDP1 CPT inconclusive
CCCn1c(SCC(=O)N(C)C2CCCCC2)n[nH]c1=O	none
COCCNC(=O)c1cc2c(-c3ccccc3F)nn(C)c2s1	IL1B secr inh -54.0
Cc1ccc2cc(CN(Cc3ccco3)C(=O)C3CCCCC3)c(=O)[nH]c2c1C	DT40 TDP1 no CPT inconclusive, DT40 TDP1 CPT inconclusive
CNC(=O)c1c(NC(=O)c2ccc(S(=O)(=O)N(C)c3ccccc3)cc2)sc2c1CCN(C(C)C)C2	DT40 TDP1 no CPT 18µM, DT40 TDP1 CPT 18µM
CC1=C(C)/C(=N\OC(=O)/C=C/c2ccccc2)C=CC1=O	DT40 TDP1 no CPT 13µM, DT40 TDP1 CPT 13µM
O=C(Nc1ccccc1-c1ccccc1)C1CCCC1	HT1080NT lethal inconclusive, HT1080 IDH1KD tx inconclusive, DT40 TDP1 no CPT 6.51µM, DT40 TDP1 CPT 6.51µM
CN(Cc1ccccc1)C(=O)c1ccc(Nc2nc(C(N)Cc3ccc(C(F)(F)F)cc3)cs2)nc1 (centres undefined)	DT40 TDP1 no CPT 11.6µM, IL1B secr inh -105.3, DT40 TDP1 CPT 11.6µM (no result: HT1080NT lethal, HT1080 IDH1KD tx)
COc1ccccc1NC(=O)Nc1nc(CC(=O)Nc2ccc(F)cc2)cs1	DT40 TDP1 no CPT 16µM, DT40 TDP1 CPT inconclusive
CC1Cc2c([nH]c3ccccc23)C2c3ccccc3CN12 (centres undefined)	DT40 TDP1 no CPT inconclusive, DT40 TDP1 CPT inconclusive
